Bioassay records from PubChem BioAssay.
Only some compounds are listed: those with a hit (about 4.8% of all), similar ones and a draw of the others.
hgDAF12 agonist – H. glycines DAF-12 receptor agonists, primary screen, cell-based, luminescence, HEK293, GAL4 fusion, UAS-luciferase. Nuclear hormone receptor DAF-12 (Heterodera glycines), GAL4 fusion. HEK293 GAL4-hgDAF12 UAS-luciferase reporter, agonist luminescence; normalized to butyrate control. activation, % at 6.8 µM. 1.8% of 370,000 active. AID 687014, 2013;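 active means activation above a cutoff set at the mean of all screened compounds plus 3 SD, cut at about 10% in these data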;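 further: 0% = DMSO wells and 100% = sodium butyrate wells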
ssDAF-12 act – S. stercoralis DAF-12 nuclear receptor activators, primary screen, cell-based, luminescence, HEK293, GRIP1 co-expression, lit1-tk-luc; HEK293 ssDAF-12/GRIP1 lit1-tk-luc reporter; % of 3 µM dafachronic acid response; activation, % at 6.8 µM; 1% of 370,000 active; AID 652126, 2013;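 active means activation above the mean over all tested compounds plus 3 SD, cut at about 0.9% in these data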;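 further: 0% = DMSO-only wells and 100% = 3 µM delta7-dafachronic acid wells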
hcDAF-12 act – H. contortus DAF-12 nuclear receptor activators, primary screen, cell-based, luminescence, HEK293, lit1-tk-luc reporter; HEK293 hcDAF-12 lit1-tk-luc reporter; 0% DMSO, 100% Δ7-dafachronic acid; activation, % at 6.8 µM; AID 652067, 2013; 1.4% of 370,000 active;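 active means activation above the mean of all tested compounds plus 3 SD, cut at about 5.5% in these data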;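 further: 100% = response to 3 µM Δ7-dafachronic acid high control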
Rev-erbA mod – modulators of Rev-erb alpha DNA binding, primary screen, biochemical, FITC-DNA, fluorescence polarization, uHTS; Rev-erbα–FITC-DNA binding, 90 min; activity, % at 10 µM; 0.79% of 370,000 active;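 active means activity above about 14%, limit read from the data; passing the limit was not always enough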;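 further: 0% = DMSO wells with 35 nM protein and 100% = DMSO wells with 750 nM protein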
DAX1 inh-1 – DAX1 (NR0B1) inhibitors on StAR promoter, primary screen, cell-based, luminescence, SF-1 (NR5A1), full-length DAX-1. HEK293T StAR-luciferase reporter, SF-1/DAX-1 repression relief. inhibition, % at 6.8 µM. 1.1% of 370,000 active. AID 652010, 2013;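 active means inhibition above the mean over all tested compounds plus 3 SD, cut at about 3.6% in these data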;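 further: 0% = DAX-1 cells with DMSO and 100% = cells lacking DAX-1 with DMSO; higher inhibition means more luminescence from relief of DAX-1 repression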
DAX1 inh-2 – DAX1 (NR0B1) inhibitors, primary screen, cell-based, HEK293, Gal4-DAX1, luciferase luminescence. Nuclear receptor subfamily 0 group B member 1 (Homo sapiens), P51843. HEK293 Gal4-DAX1 luciferase reporter. inhibition, % at 6.75 µM. 0.99% of 340,000 active. AID 504766, 2011;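 active means inhibition above the mean over all tested compounds plus 3 SD, cut at about 4.2% in these data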;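 further: 0% = DAX1-transfected cells with DMSO and 100% = empty-vector control cells with DMSO; inhibition shows as a rise in luminescence from relieved DAX1 repression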
Target sequence (P51843 207-470 limits assumed): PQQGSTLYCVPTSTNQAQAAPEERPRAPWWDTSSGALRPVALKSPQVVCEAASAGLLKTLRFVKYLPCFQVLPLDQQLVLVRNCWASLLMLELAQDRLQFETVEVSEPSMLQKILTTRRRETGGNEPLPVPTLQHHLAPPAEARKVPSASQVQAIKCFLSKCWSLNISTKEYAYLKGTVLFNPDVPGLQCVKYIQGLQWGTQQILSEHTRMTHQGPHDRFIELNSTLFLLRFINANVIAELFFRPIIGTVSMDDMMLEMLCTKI
An asterisk follows results filed as active.

Results for CN(C)/C=N/NC(=O)c1ccc(Cl)cc1 ?
hgDAF12 agonist: 2.0; ssDAF-12 act: -1.6; hcDAF-12 act: -1.0; Rev-erbA mod: 4.1; DAX1 inh-1: -0.1

Results for N/C(=N\OC(=O)c1cccs1)c1cccnc1 ?
hgDAF12 agonist: 3.1; ssDAF-12 act: -0.6; hcDAF-12 act: 3.0; Rev-erbA mod: -1.7; DAX1 inh-1: 0.5; DAX1 inh-2: 3.0

What do the screens show for `CC(C)(C)OC(=O)N1CCC[C@@H]1C(=O)N1CCC[C@H]1C(=O)NCc1ccccc1`?
hgDAF12 agonist: -0.6; ssDAF-12 act: -1.3; hcDAF-12 act: -0.3; Rev-erbA mod: -2.9; DAX1 inh-1: 0.1

Results for COC(=O)[C@@]12C[C@@H](CC(=O)NCCC(C)C)C(=O)N(CCc3ccc(OC)c(OC)c3)C1=CCC(C)(C)C2 ?
hgDAF12 agonist: 0.5; ssDAF-12 act: -1.2; hcDAF-12 act: -2.1; Rev-erbA mod: 8.0; DAX1 inh-1: 4.4*

How did Cc1csc(NC(=O)c2cc(-c3ccco3)nc3ccccc23)n1 do in these assays?
hgDAF12 agonist: 1.3; ssDAF-12 act: 8.8*; hcDAF-12 act: 4.3; Rev-erbA mod: -30.1; DAX1 inh-1: -0.6; DAX1 inh-2: -0.5

Results for CCOC(=O)C1=C(C)Nc2nc(C)nn2C1c1ccc(OC)c(OC)c1 (stereo unspecified) ?
hgDAF12 agonist: 2.4; ssDAF-12 act: -0.8; hcDAF-12 act: 1.0; Rev-erbA mod: 5.7; DAX1 inh-1: 0.2; DAX1 inh-2: 4.6*

Results for O=C(NC1CCCC1)[C@@H]1CCCN1C(=O)[C@@H](NS(=O)(=O)c1ccc(F)cc1F)c1ccccc1 ?
hgDAF12 agonist: -3.5; ssDAF-12 act: -0.8; hcDAF-12 act: 0.7; Rev-erbA mod: -5.9; DAX1 inh-1: -0.7

What do the screens show for `CC(=O)Nc1sc2c(c1-c1nc(-c3ccccc3)cs1)CCN(C(C)C)C2`?
hgDAF12 agonist: 5.8; ssDAF-12 act: -0.1; hcDAF-12 act: 6.3*; Rev-erbA mod: 3.5

What do the screens show for `CN1C(=O)C(O)(c2nnc(-c3ccccc3)o2)c2ccccc21` (stereo unspecified)?
hgDAF12 agonist: 8.5; ssDAF-12 act: 1.1*; hcDAF-12 act: -0.8; Rev-erbA mod: -3.8; DAX1 inh-1: 0.8; DAX1 inh-2: 2.8

What do the screens show for `Cn1c2ccccc2c2cc(C(=O)N3CCN(CCO)CC3)sc21`?
hgDAF12 agonist: 0.6; ssDAF-12 act: 0.8; hcDAF-12 act: 2.6; Rev-erbA mod: 8.4; DAX1 inh-1: 0.4; DAX1 inh-2: 5.4*

What do the screens show for `CCCCc1c(-c2ccccc2OC)ncn1Cc1ccc(C)cc1`?
hgDAF12 agonist: -4.7; ssDAF-12 act: -2.1; hcDAF-12 act: -2.2; Rev-erbA mod: 7.3; DAX1 inh-1: -2.3

What do the screens show for `Cc1cc(=O)oc2cc(NC(=O)c3cccc(S(C)(=O)=O)c3)ccc12`?
hgDAF12 agonist: 5.3; ssDAF-12 act: -0.1; hcDAF-12 act: 3.9; Rev-erbA mod: -11.3; DAX1 inh-1: 0.5; DAX1 inh-2: -0.7

What do the screens show for `NC(CO)(CO)COCc1ccccc1`?
hgDAF12 agonist: -0.2; ssDAF-12 act: 1.3*; hcDAF-12 act: 1.8; Rev-erbA mod: 1.7; DAX1 inh-1: -0.3; DAX1 inh-2: 0.5

How did Cc1ccc(-n2nc3ccc(N)cc3n2)cc1C do in these assays?
hgDAF12 agonist: 4.5; ssDAF-12 act: 0.3; hcDAF-12 act: 5.8*; Rev-erbA mod: -6.1; DAX1 inh-1: 0.8; DAX1 inh-2: 1.8

Results for C=CCOc1ccc(/C=C2\SC(=S)N(N3CCOCC3)C2=O)cc1 ?
hgDAF12 agonist: 9.9; ssDAF-12 act: -0.1; hcDAF-12 act: 5.7*; Rev-erbA mod: 2.8; DAX1 inh-1: 2.1; DAX1 inh-2: 1.4

What do the screens show for `c1ccc2oc(-c3ccn[nH]3)cc2c1`?
hgDAF12 agonist: 5.7; ssDAF-12 act: -0.7; hcDAF-12 act: 4.5; Rev-erbA mod: 1.4; DAX1 inh-1: 1.5; DAX1 inh-2: 5.9*

Results for COc1ccc(-c2cc(=O)oc3cc(OCC(=O)NCc4ccccn4)ccc23)cc1 ?
hgDAF12 agonist: -1.4; ssDAF-12 act: -1.1; hcDAF-12 act: 4.0; Rev-erbA mod: 1.3; DAX1 inh-1: 0.0; DAX1 inh-2: 5.7*

Results for Cc1ccc(S(=O)(=O)SC/C=C/CSS(=O)(=O)c2ccc(C)cc2)cc1 ?
hgDAF12 agonist: 0.9; ssDAF-12 act: -0.5; hcDAF-12 act: 0.1; Rev-erbA mod: 0.8; DAX1 inh-1: -0.5; DAX1 inh-2: 5.5*

Results for COc1ccc(-c2nnc3n2N=C(c2cccc([N+](=O)[O-])c2)CS3)cc1 ?
hgDAF12 agonist: -1.1; ssDAF-12 act: -0.5; hcDAF-12 act: -1.4; Rev-erbA mod: -4.7; DAX1 inh-1: -2.7

Results for O=C(Nc1nnc(Cc2ccccc2F)s1)c1ccccc1Cl ?
hgDAF12 agonist: 1.6; ssDAF-12 act: -0.9; hcDAF-12 act: 1.2; Rev-erbA mod: 6.2; DAX1 inh-1: 0.5; DAX1 inh-2: 0.1

Results for Cc1cccc(C(=O)N=c2sccn2C)c1[N+](=O)[O-] ?
hgDAF12 agonist: 11.1*; ssDAF-12 act: 0.5; hcDAF-12 act: -0.2; Rev-erbA mod: -5.3; DAX1 inh-1: 4.5*; DAX1 inh-2: 1.2

How did N#CC1(NC(=O)CSc2nc3ccccc3o2)CCCCC1 do in these assays?
hgDAF12 agonist: 0.2; ssDAF-12 act: -1.1; hcDAF-12 act: -2.3; Rev-erbA mod: 3.5; DAX1 inh-1: 0.5; DAX1 inh-2: 4.9*

What do the screens show for `Nc1nc2c(ccc3ccccc32)s1`?
hgDAF12 agonist: 1.3; ssDAF-12 act: -0.4; hcDAF-12 act: 3.0; Rev-erbA mod: 1.8; DAX1 inh-1: 0.3; DAX1 inh-2: 4.9*

Results for Cc1ccc2nc(-c3cccc(Cl)c3)c(Cc3cccc(Cl)c3)n2c1 ?
hgDAF12 agonist: 10.2; ssDAF-12 act: -0.3; hcDAF-12 act: 2.4; Rev-erbA mod: 5.1; DAX1 inh-1: 3.4

What do the screens show for `CCC(=O)Nc1nc2cc(OC)ccc2s1`?
hgDAF12 agonist: 9.2; ssDAF-12 act: -1.4; hcDAF-12 act: -0.2; Rev-erbA mod: -0.4; DAX1 inh-1: 1.1; DAX1 inh-2: 3.6
